The full ranking holds about 25,000 sequences; the median of “ln(normalized median fluorescence intensity)” is about 6.7, and the highest 2% start at about 10. This excerpt belongs to a sample that is enriched for the highest values.
system: PfHDP1 homeodomain (GST-tagged); test: gcPBM binding intensity (ln(normalized median fluorescence intensity)); higher = stronger DNA binding
How it was run: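 In this array assay, P. falciparum DNA-binding domains with a GST tag, expressed in E. coli, were applied for 1 h to primer-extended double-stranded 36-bp intergenic genomic probes and negative controls on an Agilent 4 × 180k array. Bound protein was visualised with Alexa488 anti-GST antibody at 488 nm. Binding intensity is the highest Masliner-normalised natural-log median intensity across replicate spots of either probe orientation.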

First: AAAATATTTATATTTACACACACATAATACATATAT [CACACA_site32]
Second: TTACATATTTTCATTTGTACATATTCATTTTTTTTC [XGTACX_site6988]
The “gcPBM binding intensity (ln)” value of the first is higher: 6.84 for the first, 6.47 for the second.

Compared with “ATATATATGTGAAAATCACACATTGCTTATCTGTAA [CACACA_site6044]”, “CAAACAATTAAACAAACACACATATACATGTATATA [CACACA_site2060]” is higher in “gcPBM binding intensity (ln)” value: 6.3 for the first, 6.54 for the second.

Going from “TATAAATAAAAATATACACACTGTATTATTGTAATA [CACACA_site7721]” to “CAATGCTTTATCAATACATGCATATATATAGAAATA [TGCATGCA_site857]”, the “gcPBM binding intensity (ln)” value rises from 6.24 to 6.46.

Going from “CTTATGTGCATACCTACACACTTACATATATATATA [CACACA_site8973]” to “TGTATATATTTGTGCACACCAAAGTTTGATTTTATT [CACACA_site1860]”, the “gcPBM binding intensity (ln)” value rises from 9.47 to 11.4.

Going from “TAGTTTTTATATAGCACACATATTGTGATTATGTAT [CACACA_site1196]” to “ATATGTATTTATATATGTTTGATTTTTTTTTTTTTT [TGCATGCA_negctrl_site506]”, the “gcPBM binding intensity (ln)” value falls from 6.83 to 6.23.

Compared with “AATATATATTTATAAACACACACCAAAATTTGTGCT [CACACA_site3091]”, “TATGTATATATTTGTGCACACCAAAGTTTGATTTTA [CACACA_site1861]” is higher in “gcPBM binding intensity (ln)” value: 6.82 for the first, 11.4 for the second.

Going from “TGTATAAAAGTTTATACACACATTTGATATATTTCA [CACACA_site6606]” to “AAAAAAAAAAAAAACACACACAAATTTAATATATAT [CACACA_site1695]”, the “gcPBM binding intensity (ln)” value rises from 6.58 to 6.64.

Going from “TTTTTTTTTTTTTTTTGTACTCATATCTACTATCAT [XGTACX_site274]” to “AAATTTATATATAGTTGTACAAAAATATGTTTCGTA [XGTACX_site4801]”, the “gcPBM binding intensity (ln)” value rises from 6.44 to 6.62.

Going from “GTGGACGAAATAGTTGTAAATTTATGTGCAAACCTC [XGTACX_negctrl_site564]” to “AAATAAAATTTTATGTGTACGCAAAAAGTTGTAAGC [XGTACX_site8911]”, the “gcPBM binding intensity (ln)” value falls from 11.2 to 7.29.

Compared with “GTTTTTAATGTTTTGACATGCAATATTAAAAATAAT [TGCATGCA_site174]”, “TATATATATATATATATTTTAAATGATATAAATGGT [TGCATGCA_negctrl_site152]” is higher in “gcPBM binding intensity (ln)” value: 6.57 for the first, 9.23 for the second.

Compared with “AAAAAAAAAATGAGCACACATAAATAAAAACAAACA [CACACA_site1573]”, “AATATATCAAAAATGATGACATAAATATATTAATTT [GTGCAC_negctrl_site530]” is lower in “gcPBM binding intensity (ln)” value: 7.39 for the first, 6.13 for the second.

Compared with GTATTCATTCCTTGAGTGCAATTGCAATAAATAAAA, ATTAAATTTCCTTGAGTGCACATTTTGTTAAAATAT is lower in “gcPBM binding intensity (ln)” value: 10.7 for the first, 9.29 for the second.

First: AAATGAATATTCATAGTGCAATATATAAATGAAAAT
Second: ATACTATAATATAAAACACACATATGTACCTTCTAA [CACACA_site7323]
The “gcPBM binding intensity (ln)” value of the first is higher: 9.5 for the first, 6.67 for the second.

Compared with TATTAATATATAGTAGTGCAATAAAGATATACTGAA, “TTGCAATAATGTTGCACACTAAATAGTCATATATAA [CACACA_site263]” is higher in “gcPBM binding intensity (ln)” value: 9.67 for the first, 9.77 for the second.

Compared with TATAAGGCAATAATAGTGCACTAAGATATATAATGA, “GTATTATATTTCAACTGTACGTAAAACTATTAAAAT [XGTACX_site3679]” is lower in “gcPBM binding intensity (ln)” value: 10.7 for the first, 6.55 for the second.

First: ACCAATAAATATTTGGTGCATACATATATATATATA
Second: TCAATAAATATACATACATGCATACATACATACATA [TGCATGCA_site197]
The “gcPBM binding intensity (ln)” value of the first is higher: 10.5 for the first, 6.53 for the second.

Going from “TATTTCTTTTGGTTGGTGCATAAAATAATACAATAT [GTGCAC_site9916]” to “AAATAATTTATATATTGTACAAATATTAAATGCGAA [XGTACX_site3390]”, the “gcPBM binding intensity (ln)” value falls from 10.5 to 7.16.

Compared with “ATAACCTAATAATACACACACATGAATATATATAAT [CACACA_site4689]”, “TTATTTTCTTTCTATGCACACGCACGTATTTGCCCA [CACACA_site9104]” is higher in “gcPBM binding intensity (ln)” value: 7.17 for the first, 9.79 for the second.

Compared with “TATTTTTCCCTATGCACACACACCGTATATATAATA [CACACA_site4758]”, “ATTTTCTTTCTATGCACACGCACGTATTTGCACCCA [CACACA_site3350]” is higher in “gcPBM binding intensity (ln)” value: 10.1 for the first, 10.9 for the second.

First: CGTAATAAAAACAAATGTACATGACCTGGACAGGTT [XGTACX_site6560]
Second: TTATTTTTTTTATATATATGTATAAATATATATATA [XGTACX_negctrl_site441]
The “gcPBM binding intensity (ln)” value of the first is lower: 6.4 for the first, 7.84 for the second.

Compared with “TTATAAAATGGGCAAACACACACAAAAAAAAGATAT [CACACA_site8476]”, “TAATACTTTTAATCTACACACGCTGAGACATGCTTT [CACACA_site1484]” is lower in “gcPBM binding intensity (ln)” value: 7.42 for the first, 6.14 for the second.

Compared with “TATCTTACTTTTTGCACACACTAATATTATTGTTTA [CACACA_site4990]”, “ATAATATTATACTTTGCACACATCTGAAATGACATA [CACACA_site3952]” is lower in “gcPBM binding intensity (ln)” value: 11.1 for the first, 10.4 for the second.

First: ATATATTTTTTGAATACACACATATTATCTGTAATA [CACACA_site4826]
Second: TATATCTTACTTTTTGCACACACTAATATTATTGTT [CACACA_site1640]
The “gcPBM binding intensity (ln)” value of the first is lower: 6.45 for the first, 10.1 for the second.

Going from “ATATACTTATATATTGCACACATCTAATATTTTGAA [CACACA_site3165]” to “TAATATTACATTTATTGTACTTTGTTTTTATTTTAT [XGTACX_site1605]”, the “gcPBM binding intensity (ln)” value falls from 10.5 to 6.27.

First: ATAAATCCCAAAACCTTGCAAGACAACGTTTGATCA [CACACA_negctrl_site1327]
Second: TCTTTAACAAGTTAAACACACATACCTATATACATA [CACACA_site7237]
The “gcPBM binding intensity (ln)” value of the first is higher: 6.57 for the first, 6.47 for the second.

First: TCTTTCTTATTTTAATGATATTTATTCATTCCAGTT [CACACA_negctrl_site1679]
Second: TTCCCAACATGATATTGTACATTTAATTATAATTAA [XGTACX_site7029]
The “gcPBM binding intensity (ln)” value of the first is lower: 6.52 for the first, 7.08 for the second.

Compared with “TTATCTCTACAAAGTGCACACACGTAAAAACATATA [CACACA_site3957]”, “CAAAACATTTTATCTACACACATATATAAATAAATA [CACACA_site3220]” is lower in “gcPBM binding intensity (ln)” value: 8.98 for the first, 6.36 for the second.

First: TAAAAAAAAACATGTGCACACGTTTTATCTACATAA [CACACA_site2336]
Second: TATTATTGTCTTTCAAAAAAAAAAAAAAAAAAAAAA [CACACA_negctrl_site1242]
The “gcPBM binding intensity (ln)” value of the first is higher: 10.8 for the first, 6.11 for the second.

First: TATCGAGCCATTTTTACATGCAATTATACATAATTT [TGCATGCA_site987]
Second: AATATTGCACCATTTTGTACATAATATATTCAAATA [XGTACX_site475]
The “gcPBM binding intensity (ln)” value of the first is lower: 6.73 for the first, 10.3 for the second.

Compared with “AATATATTGCACCATTGGACCTGAATAATTCTTCCA [CACACA_negctrl_site1071]”, “ATAATTATTCTTATGGTGCACTGAATATACATGTTG [GTGCAC_site9760]” is lower in “gcPBM binding intensity (ln)” value: 11.4 for the first, 9.5 for the second.
